Hit rate of the full screen: of about 11,000 compounds, about 310 (2.8%) were called active. No stated cut-off is given here; in the data, active means activity change below about -85%; inactive means the rest. The full list was thinned out, with actives kept by preference.
What follows are compounds tested on intestinal alkaline phosphatase [Mus musculus] (assay: mouse intestinal phosphatase enzyme activation – biochemical, luminescence, single concentration, confirmation (AID 434970)). Conditions: purified mouse IAP, CDP-Star luminescence, 30 min, at 10 µM; activation factor: measured here: IAP activation factor, stronger effect = higher value; activity change, negative = activation: stronger effect = lower value.

Row | SMILES | activation factor | activity change, negative = activation
1 | O=C(Nc1ccc(C(=O)N2CCCCC2)cc1)Nc1cccc(Cl)c1 | 2.39 | -139% (active)
2 | COc1cccc(NC(=O)CCN2CCN(c3ccccc3F)CC2)c1 | 1.09 | -8.65% (inactive)
3 | CCOC(=O)N1CCN(C(=O)c2ccc3c(=O)n(CCC4=CCCCC4)c(=O)[nH]c3c2)CC1 | 0.936 | 6.4% (inactive)
4 | CC(C)OC(=O)CSc1nc2cccnc2n1C1CCCCC1 | 0.982 | 1.75% (inactive)
5 | COc1cccc(CNC(=O)c2ccc(NC(=O)C3CCCO3)cc2)c1 (stereo unspecified) | 0.932 | 6.8% (inactive)
6 | COc1ccc(CNC(=S)Nc2ccc(F)c(Cl)c2)cc1OC | 1.56 | -56.2% (inactive)
7 | COc1ccc(CCNC(=O)NC2CCCCC2)cc1 | 0.976 | 2.4% (inactive)
8 | Cc1ccc(Nc2nc(CSc3nnnn3C)cs2)cc1 | 0.806 | 19.4% (inactive)
9 | O=C(N/N=C/c1ccc([N+](=O)[O-])o1)c1ccccc1NS(=O)(=O)c1cccs1 | 0.375 | 62.5% (inactive)
10 | COC(=O)c1c(N)n(CCCN2CCOCC2)c2nc3ccccc3nc12 | 0.983 | 1.65% (inactive)
11 | CC(C)(C)c1ccc(NC(=O)Nc2ccc(F)cc2)cc1 | 1.65 | -65.3% (inactive)
12 | Cc1ccc(C(=O)N2CCOCC2)cc1Cl | 0.984 | 1.65% (inactive)
13 | O=C(CN1CCCCCC1)Nc1ccccc1F | 0.954 | 4.6% (inactive)
14 | O=C(CCCc1ccccc1)Nc1ccnn1C1CCN(Cc2ccc(Cl)cc2)CC1 | 2.18 | -118% (active)
15 | Cc1ccc(S(=O)(=O)N(C)C)cc1NC(=S)NC(C)CCCC(C)C (stereo unspecified) | 1.26 | -26.2% (inactive)
16 | CCOc1ccc2[nH]c3c(NCCC(C)C)ncnc3c2c1 | 1.85 | -84.7% (inactive)
17 | COc1ccc(C2NCCO2)cc1OC (stereo unspecified) | 0.954 | 4.65% (inactive)
18 | O=C(NCC1CCN(Cc2ccccc2Cl)CC1)Nc1cccc(Cl)c1 | 1.77 | -77.5% (inactive)
19 | CNC(=O)Nc1ccc(Cl)cc1 | 1.26 | -26.3% (inactive)
20 | O=C(CSc1ncccn1)NCc1ccccc1 | 1.02 | -2% (inactive)
21 | Cc1cc(NC(=O)CN2C(=O)C3CC=CCC3C2=O)no1 (stereo unspecified) | 0.929 | 7.05% (inactive)
22 | CCO/C(C)=C1\N=C(c2ccc(Cl)cc2)OC1=O | 1.06 | -5.85% (inactive)
23 | COc1ccc(CNC(=O)C(C)n2ccc3cc(S(=O)(=O)N4CCCCCC4)ccc32)cc1 (stereo unspecified) | 1.91 | -90.9% (inactive)
24 | CCn1nc(C)c(CN2CCC(C(=O)Nc3cccc(-c4cccc(F)c4)c3)CC2)c1C | 3.08 | -208% (active)
25 | CCC(NC(=O)Nc1cc(OC)c(OC)c(OC)c1)(C(F)(F)F)C(F)(F)F | 1.8 | -80.2% (inactive)
26 | COc1ccccc1C(=O)N1CCN=C1SC | 0.943 | 5.75% (inactive)
27 | COc1ccc(Cl)cc1NC(=S)NCCSc1ccc(C)cc1 | 1.43 | -42.5% (inactive)

Row | SMILES | activation factor | activity change, negative = activation
28 | CC(C)c1ccc(NC(=O)NC2CCN(CC(=O)Nc3cccc4ccccc34)CC2)cc1 | 3.72 | -272% (active)
29 | C#CCOCCOCCOCCNc1nc(N2CCN(C(=O)CCCCCCCCCCNC(=O)[C@H]([C@@H](C)CC)n3cc(CCCCN=C(N)N)nn3)CC2)nc(N2CCN(C(=O)CCCCCCCCCCNC(=O)[C@H](CCCCN)n3cc(C)nn3)CC2)n1 | 8.54 | -754% (active)
30 | COc1cc(NC(=O)NCC2CCN(Cc3ccccc3F)CC2)cc(OC)c1 | 2.67 | -167% (active)
31 | CC(=O)N1c2ccccc2C(C)(c2ccccc2)CC1(C)C (stereo unspecified) | 0.98 | 2% (inactive)
32 | CC(C)CNC(=O)c1ccccc1NC(=O)Nc1ccccc1 | 0.949 | 5.15% (inactive)
33 | C[C@@H]1CN([C@H](C)CO)C(=O)Cc2cc(NC(=O)Nc3ccccc3)ccc2O[C@@H]1CN(C)Cc1ccc2c(c1)OCO2 | 1.66 | -66.3% (inactive)
34 | CC(C)CN(C(=O)COC(=O)Cn1cnc2ccccc2c1=O)C1CCS(=O)(=O)C1 (stereo unspecified) | 0.927 | 7.25% (inactive)
35 | Cc1ccccc1NC(=O)NCCCN1CCN(c2ccccc2)CC1 | 1.27 | -27.2% (inactive)
36 | Cc1ccc(NC(=O)c2ncn(CC(=O)NCC(C)c3ccccc3)n2)cc1C (stereo unspecified) | 0.995 | 0.5% (inactive)
37 | S=C(NCc1ccccc1)Nc1cccc(Cl)c1 | 1.4 | -40.5% (inactive)
38 | COc1ccccc1/C=C/CN1CCC(n2nccc2NC(=O)CCc2ccccc2)CC1 | 2.21 | -121% (active)
39 | COc1cc(NC(=O)C(Cc2ccccc2)n2cccc2)cc(OC)c1 (stereo unspecified) | 1.12 | -12.3% (inactive)
40 | CCOc1ccc(-n2cc(C(=O)Nc3ccc(Cl)cn3)c3cc(OC)c(OC)cc3c2=O)cc1 | 0.946 | 5.4% (inactive)
41 | C#CCOCCOCCOCCNc1nc(N2CCN(C(=O)CCCCCCCCCCNC(=O)[C@@H](CCSC)n3cc(CCO)nn3)CC2)nc(N2CCN(C(=O)CCCCCCCCCCNC(=O)[C@H](CCCN=C(N)N)n3cc(C[C@@H](C)CC)nn3)CC2)n1 | 8.61 | -761% (active)
42 | Cc1ccc(C)c(N2CCN(C(=O)CCc3nc(-c4ccc(Br)cc4)no3)CC2)c1 | 1.04 | -4.15% (inactive)
43 | COc1ccc(NC(=O)c2ccco2)cc1NC(=O)c1cccc(OC(C)C)c1 | 0.934 | 6.55% (inactive)
44 | CC(=O)c1cccc(NC(=O)Nc2ccc(C(=O)N3CCOCC3)cc2)c1 | 1.06 | -6.35% (inactive)
45 | CCOC(=O)c1ccc(NC(=O)CSc2nnc(C3CCCCC3)n2C)cc1 | 0.933 | 6.7% (inactive)
46 | O=C(Nc1cccc(C(F)(F)F)c1)NC1CCCCC1 | 2.1 | -110% (active)
47 | COCCC(=O)N(Cc1ccc2c(c1)OCO2)C(C(=O)NC1CCCCC1)c1ccncc1 (stereo unspecified) | 0.912 | 8.8% (inactive)
48 | CCOC(=O)CSc1nc(-c2ccc(OC)cc2)ns1 | 1 | 0.05% (inactive)
49 | CCCc1c(O)nc(SC2CC(=O)N(c3cc(OC)ccc3OC)C2=O)[nH]c1=O (stereo unspecified) | 1.01 | -0.65% (inactive)
50 | C/C(CC(=O)Nc1cccc(Cl)c1)=N\NC(=O)Cc1ccc(Cl)cc1 | 1.02 | -2.2% (inactive)
51 | COc1ccc(CNC(=S)Nc2cccc(Cl)c2)cc1 | 1.25 | -24.7% (inactive)
52 | C#CCOCCOCCOCCNc1nc(N2CCN(C(=O)CCCCCCCCCCNC(=O)[C@@H](CCSC)n3cc(CCO)nn3)CC2)nc(N2CCN(C(=O)CCCCCCCCCCNC(=O)[C@H]([C@@H](C)CC)n3cc(CCCCCN)nn3)CC2)n1 | 7.35 | -635% (active)
53 | FC(F)(F)c1cccc(NC(=S)NCc2ccc(Cl)cc2)c1 | 1.18 | -18.2% (inactive)

From PubChem BioAssay AID434970 (Sanford-Burnham Center for Chemical Genomics, 2010)
